# The list is not random: actives were taken first. Their share in the collection is about 3.7%.
# ClpP mod: qHTS Assay for Activators of ClpP; ATP-dependent Clp protease proteolytic subunit (Bacillus subtilis (strain 168)), P80244; purified B. subtilis ClpP, FRET peptide cleavage, 20 min; Potency, µM (series often up to 57.5 µM), without a hit: at the top dose activity change, negative = active; hit rate 1.9% among 340,000; active = well fitted falling curve with a large enough effect; inconclusive = small, poorly fitted or top-dose-only effect; inactive = no such curve, though single readings can be large or run the other way; note: potency is the fitted concentration of half-maximal effect; the source files actives as falling curves though it sought activators and does not explain the sign; nearly all actives have a fitted effect of over 65% in size
# Target sequence (P80244 whole entry, looked up): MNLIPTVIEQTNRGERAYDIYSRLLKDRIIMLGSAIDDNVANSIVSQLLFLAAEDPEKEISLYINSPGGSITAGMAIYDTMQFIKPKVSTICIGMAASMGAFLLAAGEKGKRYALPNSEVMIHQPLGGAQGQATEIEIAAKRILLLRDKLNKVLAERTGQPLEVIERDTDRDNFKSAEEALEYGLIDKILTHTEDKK
#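 Buffer: 100 mM Tris/HCl pH8, 100 mM KCl, 0.05% low protease BSA, 2.5% glycerol, 0.01% Tween-20. ClpP 10 microg/mL final; 20 min RT; delta FRET normalized to ADEP and DMSO controls.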
# miR-21 reporter: qHTS Assay for Modulators of miRNAs and/orActivators of miR-21; HeLa miR-21 FLuc reporter, luciferase, 48 h; 340,000 tested, under 10 active; Potency, µM (series often up to 38.3 µM), for inactives: top-dose activity change, positive = activation, most hits filed as activators;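 note: % of control where 0% means no effect; miR-21 action dims this reporter so a rising signal means less miR-21 action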
#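 HeLa miR-21-FLuc reporter line, endogenous miR-21; 2000 cells/well in DMEM/10% FBS; compound titration up to ~40uM final, 48 h, 37 degree Celsius; luciferase detection reagent, 15 min lysis, CCD luminescence.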
# A549 viability: Nrf2 qHTS screen for inhibitors: counterscreen for cytotoxicity | A549 ARE-Fluc cells, CellTiter-Fluor viability, 18-24 h | Potency, µM (series often up to 46 µM), for inactives: top-dose activity change, negative = cytotoxicity, hits mostly inhibitors | hit rate 0.16% among 390,000 | AID 504648, 2011; note: potency is the fitted concentration of half-maximal effect; % is set by controls: 0 for no effect and ±100 for the full control effect
#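 A549 ARE_Fluc cells in 5% FBS OPTI-MEM were exposed to compounds in concentration-response for 18-24 h at 37 deg C. Viability was read by CellTiter-Fluor fluorescence (Ex 405/Em 525) after 30 min, before the luciferase read.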
# Nrf2 ARE act: qHTS of Nrf2 Activators; hit rate 0.31% among 410,000; Potency, µM (series often up to 46.1 µM), for inactives: at the highest dose activation, hits mostly activators; AREc32 ARE-luciferase reporter (MCF7-derived line), luminescence, 24 h; AID 624171, 2012; note: potency is the fitted concentration of half-maximal effect; % of control where 0% means no effect; nearly all actives have a fitted effect of over 65% in size
#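 Each well held 1000 AREc32 cells, which were incubated with compound for 24 hr at 37 deg C after overnight attachment, and ARE reporter activity was quantified by firefly luciferase luminescence.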
# Nrf2 inh: Nrf2 qHTS screen for inhibitors; hit rate 2.1% among 360,000; Potency, µM (top dose mostly 46 µM), for the others: at the top dose activity change, negative = inhibition, most hits filed as inhibitors; A549 ARE-Fluc reporter, luciferase luminescence, 18-24 h; note: potency is the fitted concentration of half-maximal effect; % is set by controls: 0 for no effect and ±100 for the full control effect; nearly all actives have a fitted effect of over 60% in size
#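 Cells were seeded and rested 2 h, then exposed to compounds for 18-24 h. CellTiter-Fluor was read first as a viability measure. BugLite was added 15 min before the final luminescent read of ARE-luciferase activity in A549 cells.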
# TCR act: Activators of T cell receptors: qHTS campaign; primary human leukocytes, anti-CD3, IL-2 HTRF, 48 h; Potency, µM (highest dose often 9.22 µM), inactives show at the top dose activation of IL-2 secretion, actives largely listed as activators; 330,000 tested, under 10 active; note: % of control where 0% means no effect
#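 1) Mix primary human leukocytes, a-CD3 beads and compound. 2) Incubate 48 hr. 3) Add HTRF IL-2 reagents (a-IL-2-K, a-IL-2-d2).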
# * marks the source's active call; other numbers are inactive results; ? = inconclusive; nt = no result given; ! = a repeat was not active; [ ] = another dose, or the depositor's remark. Unless noted, calls come from the whole dose curve; as a rule, active = well fitted curve in the direction sought with a large enough effect; inconclusive = small, poorly fitted or top-dose-only effect, or another doubt; inactive = no such curve, though single readings can be large; an effect the other way counts as inactive or inconclusive.
SMILES,ClpP mod,miR-21 reporter,A549 viability,Nrf2 ARE act,Nrf2 inh,TCR act
COc1ccccc1-c1nnc(SC2CCc3ccccc3NC2=O)s1 (stereo unspecified),22µM*,-11%,1%,3%,?,-5%[46.1 µM]
COc1ccc(C(=O)CCC(=O)Nc2ccc(C)c(Cl)c2)cc1,2%,-2%,3%,0%,nt,nt
Cc1[nH]n(-c2nc(-c3ccc(Cl)cc3)cs2)c(=O)c1N=Nc1ccc(O)cc1,nt,-20%,15µM*,3%,?,-1%
COc1ccccc1OCC(=O)NC1CCSc2ccccc21 (stereo unspecified),2%,nt,2%,-1%,8%,0%
COC(=O)CSc1cc(SCC(=O)OC)c(C#N)c(SCC(=O)OC)c1,-4%,0%,1%,6%,0%,-2%
CCOCCCn1c(=NC(=O)c2cccnc2)c(C(=O)OCC)cc2c(=O)n3ccccc3nc21,20µM*!,0%,?,2%,?,4%
O=C(Nc1cccc(Cl)c1Cl)c1cc(S(=O)(=O)N2CCCc3ccccc32)ccc1F,-16%,2%,?,3%,nt,nt
Cc1ccc2[nH]c3c(NCc4ccco4)ncnc3c2c1,18µM*,-10%,1%,25%,?,2%
CC1CC(Nc2ccccc2N)=CC(=O)O1 (stereo unspecified),-3%,-27%,-1%,0%,8%,5%
CCOC(=O)N1CCc2c(sc(NCc3sccc3C)c2C(=O)Nc2ccccc2OCC)C1,1%,8%,-6%,10%,nt,nt
CCOc1nc2c(c(=O)n(C)c(=O)n2C)n1Cc1ccccc1Cl,-3%,1%,-11%,0%,18µM*,-18%
COc1cc2cc(C(c3nnnn3C3CCCC3)N3CCCCC3)c(=O)[nH]c2cc1OC (stereo unspecified),22µM*,-3%,-14%[1.84 µM],0%,1%,nt
CCc1nc2ccc(C(=O)NCCOc3ccc(OC)cc3)cn2c1N(C=O)Cc1ccc(OC)cc1,-7%,nt,nt,0%,nt,nt
Fc1cccc(Oc2nc3ccccc3n3cccc23)c1,22µM*,0%,20%,16%,nt,-3%
Cc1ccc(C)c(NC(=O)Cn2cc(C(=O)c3ccco3)c3ccccc32)c1,?,-19%,-1%,8%,-24%,nt
Cc1nc(Nc2ccc(F)cc2)[nH]c(=O)c1CCC(C)C,-5%,-3%,?,0%,15µM*,2%[46.1 µM]
O=S(=O)(c1ccc2c(c1)OCCO2)N1CCN(S(=O)(=O)c2cccc3cccnc23)CC1,nt,nt,9%,nt,12%,nt
COC(=O)c1cc(-c2ccccc2)c2c(=O)n(C)c(=O)n(C)c2n1,nt,-2%,nt,nt,nt,nt
N/C(=N\OC(=O)N1CCOCC1)c1ccc(Br)cc1,0%,4%,13µM*,-5%,?,-2%
COc1cc(CC(=O)Nc2nc(-c3ccccc3)c(C(C)=O)s2)cc(OC)c1OC,nt,29%,-11%,1%,21µM*,0%
CCCCOC(=O)Nc1nnc(/C=C/c2ccc(OC)cc2)s1,32µM*,-1%,3%,7%,-26%,7%[46.1 µM]
c1ccc(-c2cncn2-c2ccccc2)cc1,1%,nt,8%,5%,?,-1%
COC(=O)C1=C(C)NC(=O)/C1=C\c1cc(C)n(-c2ccccc2C)c1C,-2%,-10%,-22%,3%,?,1%
COc1ccc(OCCN2CCN(C(=O)c3ccc(OC)c(OC)c3)CC2)cc1,nt,11%,-19%,0%,23µM*,-2%
O=C(NCc1cccc(Cl)c1)C1CCN(S(=O)(=O)c2ccc(F)cc2)CC1,0%,1%,-6%,0%,14%,-5%
SMILES,ClpP mod,miR-21 reporter,A549 viability,Nrf2 ARE act,Nrf2 inh,TCR act
COCC(C)NC(=O)c1cc2c(=O)n3cccc(C)c3nc2s1 (stereo unspecified),5%,-33%,-2%,6%,7%,nt
O=C1Cc2cc(S(=O)(=O)Nc3ccc(N4CCOCC4)cc3)ccc2N1,-1%,nt,2%,0%,-1%,-3%
O=C1N/C(=C\c2nc3ccccc3s2)c2ccccc21,nt,-63%,nt,nt,nt,nt
COc1ccc(OC)c(NC(=O)c2ccc3c(c2)c(C)c(C)n3Cc2ccc(F)cc2)c1,22µM*,-8%,?,-1%,?,nt
O=C(NCc1cccs1)c1nn(-c2ccccc2)nc1CO,3%,?,-7%,0%,?,nt
COc1ccc(C(=O)N2CCN(Cc3ccc4c(c3)OCO4)CC2)cc1OC,0%,25%,-7%,1%,16µM*,5%
O=S(=O)(/N=C(/Nc1cccnc1Cl)c1ccccc1)c1ccccc1,0%,nt,1%,-1%,0%,4%
COC(=O)c1ccccc1NC(=O)CC(=O)Nc1ccccc1C(=O)OC,?,-10%,16%,9%,-1%,-19%
Cc1cc(N2C(=O)c3ccccc3C2=O)no1,nt,nt,1%,nt,14%,nt
O=C(NCc1ccc2c(c1)OCO2)c1cccc(S(=O)(=O)N2CCCCC2)c1,1%,-6%,-9%,0%,15µM*,0%[46.1 µM]
Cc1ccc(S(=O)(=O)NC2(C(=O)O)CCCCC2)cc1,0%,-1%,10%,0%,-13%,1%
COc1c(Cl)cc(Cl)cc1/C=C(\C#N)c1nc2ccccc2[nH]1,20µM*,10%,0%,0%,nt,nt
COc1cc(OC)c(NC(=O)C(c2ccccc2)N2Cc3ccccc3C2=O)cc1Cl (stereo unspecified),0%,-10%,-10%,0%,-8%,nt
CCN(CC)C(=O)C1=C(C)N(CCCN2CCCC2=O)C(=O)C(CC(=O)NC2CCCC2)C1 (stereo unspecified),1%,nt,nt,0%,nt,nt
CN(c1ccccc1)P(=O)(N(C)c1ccccc1)N(C)c1ccccc1,1%,?,?,0%,16µM*,5%
COc1ccc(NC(=O)N(Cc2nnc3n2CCCCC3)c2ccc(OC)c(Cl)c2)cc1,-1%,-4%,-5%,-1%,nt,nt
COc1ccc2c(c1)c1c(c(=O)n(Cc3ccccc3)c(=O)n1CC(=O)Nc1ccccc1OC)n2C,20µM*,1%,3%,1%,8%,nt
O=c1[nH]c(CN2CCN(c3ccccn3)CC2)nc2c(Br)cc(Br)cc12,-7%,-2%,?,0%,23µM*,9%
Cc1nc(OCC(C)C)c2sc3nc4c(cc3c2n1)COC(C)(C)C4,nt,-45%,3%,2%,?,1%
Cc1cc(C)c(C(=O)/C=C/c2cccs2)c(=O)[nH]1,0%,-7%,1%,14%,8%,9%
Cc1c(C(=O)O)c(O)cc2c1C(=O)c1c(O)c([C@@H]3O[C@H](CO)[C@@H](O)[C@H](O)[C@H]3O)c(O)c(O)c1C2=O,7%,nt,21µM*,0%,?,10%

# Screens from PubChem.
